Lassa entry inh – blocks Lassa virus binding to or entry into cells; Potency, µM (doses to about 37.9 µM), for inactives: at the top dose activity change, negative = inhibition, hits mostly inhibitors; 1.2% of 300,000 active; Lassa virus pseudotype entry inhibition, cell reporter; calls by dose curve; tested in HEK293 cells; also: potency is read from the fitted curve at half-maximal effect; nearly all actives have a fitted effect of over 50% in size
FMDV inh – antivirals against foot and mouth disease virus. FMDV antiviral cell-based qHTS. 1.2% of 410,000 active. Potency, µM (doses to about 57.9 µM), for the others: at the top dose activity change, negative = inhibition, hits mostly inhibitors; calls by dose curve; tested in HEK293T cells; also: read-out not given here; potency is read from the fitted curve at half-maximal effect; nearly all actives have a fitted effect of over 45% in size
MARV entry inh – blocks Marburg virus binding to or entry into cells; 1.8% of 300,000 active; Marburg virus pseudotyped entry inhibition, cell reporter; Potency, µM (doses to about 37.8 µM), for inactives: at the top dose activity change, negative = inhibition, actives largely listed as inhibitors; calls by dose curve; tested in HEK293 cells; also: potency is read from the fitted curve at half-maximal effect
HCMV inh – human cytomegalovirus inhibition | HFF cells, HCMV-luciferase reporter, 72 h; active compounds read low | 4.5% of 410,000 active | activity change, negative = inhibition, % at 57.5 µM | AID 1259415; in the data active = activity change below about -60%; inconclusive = no clear call, values can overlap the other calls; inactive = above about -39%
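Two-dose cell screen: HFF monolayers treated with compounds and infected with luciferase-expressing HCMV at 1 PFU/cell, 72 h at 37C, then lysed for luciferase measurement.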
Active calls of the source: *; ? = inconclusive; nt = no result given; [ ] = dose if it differs, or a comment. Rows were chosen to be rich in hits. Some 6.2% of all compounds tested hit in one or more screens of this group. % is scaled to controls: 0 for no effect and ±100 for the full control effect.

SMILES | Lassa entry inh | FMDV inh | MARV entry inh | HCMV inh
C/C(=N\Nc1nc(C)cc(-c2ccccc2)n1)c1ccccc1 | ? | 14% | ? | ?
Cc1ccccc1CNC(=O)Cn1ccc2cc(S(=O)(=O)N3CCCCC3)ccc21 | 19%[46.1 µM] | -18% | nt | -7
O=c1ccc2ccccc2n1Cc1cccc(F)c1 | nt | 10% | nt | -62*
CN1OC[C@@H]2CN3C(=O)N(c4cccc5ccccc45)c4ccccc4[C@@H]3C[C@@H]21 | nt | -15% | nt | -102*
O=C(CCc1nnc2n(Cc3ccccc3)c(=O)c3ccccc3n12)NCCCN1CCCCC1 | 24%[46.1 µM] | 6% | ? | -62*
N#Cc1nc(-c2ccco2)oc1N1CCN(c2ccccc2)CC1 | ? | ? | -18% | -65*
COc1ccc(-n2nnnc2C(c2ccccc2)N2CCC(n3c(=O)[nH]c4ccccc43)CC2)cc1 (stereo not given) | nt | 0% | nt | -18
Cn1c(NCc2ccccc2)nc2cnc(Nc3ccccc3Cl)cc21 | nt | nt | nt | -9
CC1CC(N(C(=O)c2ccc(Cl)cc2)c2ccccc2)c2ccccc2N1C(=O)c1ccco1 (stereo not given) | 20µM* | ? | ? | -27
Cc1cc(C(=O)Nc2ccccc2-c2nc(CNC(=O)c3sc(C)nc3C)c(C)o2)c(C)o1 | nt | 1% | nt | nt
CCOc1ccc(N(Cc2ccccc2)C(=O)c2nc(SC)ncc2Cl)cc1 | -22%[46.1 µM] | ? | ? | -26
COc1ccc(Cn2c(-c3ccc(OC)cc3)nc3ccccc32)cc1 | 3% | -9% | 17% | -5
C[C@@H](OC(=O)c1[nH]cnc1C(=O)NCc1ccc(CNC(=O)OC(C)(C)C)cc1)c1ccccc1 | nt | 32µM* | nt | -15
COc1ccc(C2C=C(c3ccccc3)Nc3nc(NC(=O)/C=C/c4ccc(Cl)cc4)nn32)cc1 (stereo not given) | 1%[46.1 µM] | -20% | -6%[46.1 µM] | 1
Cc1ccc(C)c(N2CCN(C(=O)C3CCN(c4nc(C)cc(C)n4)CC3)CC2)c1 | -10% | 18µM* | ? | 2
COc1cccc2c1C(=O)C=C(C)C2=O | 11µM* | ? | 11µM* | -33
COC(=O)C1=C(c2ccc(OCc3ccccc3)cc2)C[C@@H]2CC[C@H]1N2C(=O)NCc1ccc(OC)c(OC)c1 | nt | ? | nt | -61*
C/C(CC1CC(C)(C)OC1=O)=N\NC(N)=S (stereo not given) | 23% | 22% | -9%[46.1 µM] | ?
O=C(OCn1ncc(Br)c(Br)c1=O)c1ccccc1Cl | 11µM* | 14µM* | 10µM* | nt
COC(=O)C1=C(c2cccc(C#N)c2)C[C@@H]2CC[C@H]1N2C(=O)NCc1cc(C)oc1C(F)(F)F | nt | -3% | nt | -71*
COc1ccc2[nH]c(C)c(CCNC(=S)Nc3ccccc3OC)c2c1 | nt | -6% | nt | -16
COc1ccc2[nH]c(C)c(CCNC(=S)Nc3cc(C)cc(C)c3)c2c1 | -16% | -9% | 33% | ?
O=C(O)CSc1nnc(-c2ccc3c(c2)OCO3)o1 | -17% | -16% | -8% | 36
Cc1cc(NC(=O)COC(=O)c2c(Cl)cccc2Cl)no1 | nt | -12% | nt | -68*
CCCCn1cc(S(=O)(=O)c2cccc(C)c2)c(=O)c2cc(F)c(N3CCOCC3)cc21 | -20%[46.1 µM] | 18% | nt | 17
SMILES | Lassa entry inh | FMDV inh | MARV entry inh | HCMV inh
C=CC[n+]1c(-c2ccc(OCC)cc2)csc1NNC(=O)Nc1ccccc1 | ? | nt | -7% | -88*
CC(C)=C1C2CCC1C(C(=O)Nc1sc(C)c(-c3ccc(C(C)C)cc3)c1C(N)=O)C2C(=O)O (stereo not given) | ? | -13% | 21µM* | -22
CCn1c(=O)c(C(=O)Nc2ccccn2)c(O)c2ccccc21 | 29%[46.1 µM] | -6% | 12%[46.1 µM] | 25
CCOC(=O)c1c(NC(=O)CN2CCCCC2)sc2c1CCN(C(=O)OCC)C2 | ? | nt | ? | -60*
COc1ccc(Cc2nc3ccc(C(=O)N(C)Cc4nccs4)cc3o2)cc1OC | nt | 0% | nt | -65*
OCCNCc1cc(Br)ccc1OCc1ccc(Cl)cc1 | -20% | ? | ? | -29
O=C(NCCc1c[nH]c2ccccc12)C(=O)NCC1OCCN1S(=O)(=O)c1ccccc1 (stereo not given) | ? | -13% | 4%[46.1 µM] | -4
C[C@]12CC[C@H]3[C@@H](CC[C@]4(O)C[C@@H](O)CC[C@]34C=O)[C@@]1(O)CC[C@@H]2C1=CC(=O)OC1 | nt | ? | nt | -99*
CCOC(=O)Cc1nnc(Nc2cc(C)ccc2C)c2ccccc12 | -1%[46.1 µM] | -9% | 1%[46.1 µM] | -60*
COCCNC(=O)C(=O)NCC(c1ccc2c(c1)OCO2)N1CCOCC1 (stereo not given) | 8%[46.1 µM] | 3% | nt | 19
CC(C)CCNC(=O)c1ccc2c(c1)nc1n2CCCCC1 | ? | -25% | nt | -7
O=C(CCCC(=O)NCc1ccccc1)NCc1ccccc1 | -1% | -22% | 13% | -32
Cc1ccc(C(C(=O)Nc2ccc3c(c2)OCO3)N(C)C(=O)Cc2c[nH]c3ccccc23)cc1 (stereo not given) | ? | -13% | 10µM* | -30
Nc1cc2[nH]c(=O)c3ccccc3c2cc1Br | 9% | -2% | ? | 1
COc1ccccc1C(=O)Nc1cccc(OCc2cc(=O)n3ccccc3n2)c1 | -9%[46.1 µM] | 4% | nt | -36
COc1ccc(NC(=O)CSc2ccc3ccccc3c2)cc1S(=O)(=O)N1CCCCC1 | ? | ? | ? | -82*
COC(=O)C1=C(c2c(C)noc2C)C[C@@H]2CC[C@H]1N2C(=O)NC1CCCCC1 | nt | 3% | nt | 2
Cc1cc(-c2ccccc2)cc(C)n1 | 20%[46.1 µM] | -10% | -11%[46.1 µM] | ?
CCOc1ccc(-c2cc(C(=O)NCCOC)[nH]n2)c(C)c1 | nt | 8% | nt | 7
COC(=O)c1nnn(-c2cccc(C)c2)c1C(=O)OC | 2%[46.1 µM] | -25% | -1%[46.1 µM] | -6
CCCCCCn1c(=O)c(C(=O)Nc2cnccn2)c(O)c2ccccc21 | ? | ? | ? | -38
CCOC(=O)C1C(c2ccc(C(=O)O)cc2)NC(=O)NC1(O)C(F)(F)F (stereo not given) | -2% | -13% | 6%[46.1 µM] | -72*
CC12CCC(=O)C=C1CCC1C2CCC2(C)C(O)(C(=O)CO)CCC12O (stereo not given) | -12% | -8% | -28% | -65*
Cc1ccc(Cl)c(NC(=O)CSc2cccc[n+]2[O-])c1Cl | 11%[46.1 µM] | 0% | 5%[46.1 µM] | -3
O=C(N(c1ccccc1)c1ccccc1)N(c1ccccc1)c1ccccc1 | nt | -29% | 5% | 13
Cc1ccc(C)c(-c2csc(-c3c(N)c(C(=O)c4ccc5c(c4)OCO5)n4ccccc34)n2)c1 | -4%[46.1 µM] | -13% | ? | 21

Screens: PubChem, National Center for Advancing Translational Sciences (NCATS)
